{"source": "PubChem BioAssay (Tox21)", "note": "Values joined by “and” are separate entries in the source; they are usually repeats but may differ in a detail not shown here. Equal values may be shown once. More than one record can exist for a structure, and the calls need not agree. Active and inactive are the calls of the source. A call without a number means that no potency is given here. The call rests on the fitted dose curve; in most records, active means well fitted activation curve with a large enough effect in the repeat runs; inconclusive means weak or mixed curves; inactive means flat fitted curve, though single readings scatter. Potency means the concentration at half of the fitted maximal effect."}
{"experiment": "A CellTox Green Cytotoxicity Assay to monitor cytotoxicity in HepG2 cells - 0 hour (AID 1224882); further: nearly all actives have a fitted effect of over 35% in size", "conditions": "CellTox Green fluorescence; series mostly up to 76.8 µM", "description": "National Center for Advancing Translational Sciences [NCATS]\nNIH Chemical Genomics Center [NCGC]\nU.S. Environmental Protection Agency [EPA]\nNational Institutes of Environmental Health Sciences [NIEHS]\nNational Toxicology Program [NTP]\nCell-based models are critical for drug discovery. Determining the natural cytotoxic effects resulting from test compounds is an essential research activity. A CellTox Green Cytotoxicity Assay to monitor cytotoxicity in real time of continues cell culture during 40 hours of the compound treatment was used to screen Tox21 10K library compounds in HepG2 cells. CellTox Green Cytotoxicity Assay is a nonlytic, homogeneous, biofluorescent method to measure cytotoxicity in cell culture after experimental manipulation. The assay system uses a proprietary asymmetric cyanine dye that is excluded from viable cells but preferentially stains the dead cell's DNA. […] Viable cells produce no appreciable increases in fluorescence. Therefore, the fluorescence signal produced by the binding interaction with dead cell DNA is proportional to cytotoxicity.\nThe mixture of HepG2 cell suspension and reagents were dispensed at 600cells/6 ul/well in 1536-well tissue culture treated black solid bottom plates using a Multidrop dispenser. After the assay plates were incubated at a 37 C/5% CO2 incubator for 5 hours, 23 nL of compounds dissolved in DMSO, positive and negative controls was transferred to the assay plate by a pintool work station. The plates were incubated at 37 C for 40 hours. The fluorescence intensity were measured at 0h, 8h, 16h, 24h, 32h and 40h time points using ViewLux plate reader during compound treatment."}
{"molecule": "COc1nc(N)nc2c1ncn2[C@@H]1O[C@H](CO)[C@@H](O)[C@@H]1O", "Potency": "inactive"}
{"molecule": "CCn1ccnc1CC1COc2ccccc2O1", "note": "(stereo not given)", "Potency": "inactive"}
{"molecule": "COCCCOCCCOC", "Potency": "inactive"}
{"molecule": "OC[C@]1(O)OC[C@@H](O)[C@H](O)[C@@H]1O", "Potency": "inactive"}
{"molecule": "CN1CC(=O)NC1=N", "Potency": "inactive"}
{"molecule": "Cc1sccc1Br", "Potency": "inactive"}
{"molecule": "C=C(C)CS(=O)(=O)O", "Potency": "inactive"}
{"molecule": "CC(C[N+](C)(C)C)OC(N)=O", "note": "(stereo not given)", "Potency": "inactive"}
{"molecule": "CC(C(=O)O)c1ccc(CC2CCCC2=O)cc1", "note": "(stereo not given)", "Potency": "inactive"}
{"molecule": "CC(=O)Nc1ccc(S(N)(=O)=O)cc1", "Potency": "inactive"}
{"molecule": "COC(C)(C)CCCC(C)CC=O", "note": "(stereo not given)", "Potency": "inactive"}
{"molecule": "O=C[C@H](O)[C@@H](O)[C@H](O)[C@H](O)CO", "Potency": "inactive"}
{"molecule": "CCCCC/C=C\\CCC=O", "Potency": "inactive"}
{"molecule": "CC1=CC(C)C(C=O)CC1", "note": "(stereo not given)", "Potency": "inactive"}
{"molecule": "CCCCCCCCCCCCN(CCCCCCCCCCCC)CCCCCCCCCCCC", "Potency": "inactive"}
{"molecule": "CCc1cccc2c(CCO)c[nH]c12", "Potency": "inactive"}
{"molecule": "Cc1c(NC(C)C)c(=O)n(-c2ccccc2)n1C", "Potency": "inactive"}
{"molecule": "CC(C)CNCC(C)C", "Potency": "inactive"}
{"molecule": "COC(=O)c1c(Cl)c(Cl)c(C(=O)OC)c(Cl)c1Cl", "Potency": "inactive and 138 nM (active)"}
{"molecule": "NC(=O)c1cn(Cc2c(F)cccc2F)nn1", "Potency": "inactive"}
{"molecule": "CCC(C)C1CCCCC1=O", "note": "(stereo not given)", "Potency": "inactive"}
{"molecule": "Cc1cc(O)cc2c1O[C@](C)(CCC[C@H](C)CCC[C@H](C)CCCC(C)C)CC2", "Potency": "inactive"}
{"molecule": "CCN(CC)CCOCCOC(=O)C1(c2ccccc2)CCCC1", "Potency": "inactive"}
{"molecule": "CCCCOCCOCCOCCCC", "Potency": "inactive"}
{"molecule": "O=C1CCCN1C1CCCCC1", "Potency": "inactive"}
{"molecule": "CC(=O)N(CC(O)CO)c1c(I)c(C(=O)NCCO)c(I)c(C(=O)NCC(O)CO)c1I", "note": "(stereo not given)", "Potency": "inactive"}
{"molecule": "Cn1c(N)c(N=O)c(=O)n(C)c1=O", "Potency": "inactive"}
{"molecule": "Cc1nc2c([nH]1)c(=O)n(C)c(=O)n2Cc1ccco1", "Potency": "inactive"}
{"molecule": "C=C(C)C(=O)OCCCCCCCC(C)C", "Potency": "inactive"}
{"molecule": "NS(=O)(=O)c1ccc(C(=O)O)cc1", "Potency": "inactive"}
{"molecule": "CC(C)OC(=O)c1ccccc1", "Potency": "inactive"}
{"molecule": "N[C@H](C(=O)O)c1ccc(O)cc1", "cytotoxicity": "-7.08% [at 15.8 µM] (inactive)"}
{"molecule": "COC(=O)c1cc(C(=O)OC)cc(S(=O)(=O)O)c1", "Potency": "inactive"}
{"molecule": "O=c1n(CCO)c(=O)n(CCO)c(=O)n1CCO", "Potency": "inactive and 43.6 µM (active)"}
{"molecule": "Cc1ccc(C#N)cc1", "Potency": "inactive"}
{"molecule": "N[C@@H](C(=O)N[C@@H]1C(=O)N2C(C(=O)O)=C(Cl)CS[C@H]12)c1ccccc1", "cytotoxicity": "-11.9% [at 6.97 µM] (inactive)"}
{"molecule": "CCc1ccc(O)c(OC)c1", "Potency": "inactive"}
{"molecule": "OCCOc1ccc(OCCO)cc1", "Potency": "inactive"}
{"molecule": "CCCCCCCCCCCCCC=O", "cytotoxicity": "11.5% [at 6.97 µM] (inactive)"}
{"molecule": "CCc1nccnc1CC", "cytotoxicity": "-0.271% [at 15.8 µM] (inactive)"}
